Source: PubChem BioAssay AID1851 (National Center for Advancing Translational Sciences (NCATS), 2009)
Where “and” joins values, the source holds several entries; their conditions need not be identical. Equal entries are not always repeated. About 5,100 (32%) of roughly 16,000 compounds were called active. About 25% were inconclusive and are not listed. Some of the results follow. A number with no mark means an inactive call. The call rests on the fitted dose curve; in most records, active means well fitted curve in the direction sought with a large enough effect; inconclusive means small, poorly fitted or top-dose-only effect, or effect the other way; inactive means no such curve, though single readings can be large or run the other way.

Molecular target: Cytochrome P450 3A4 (Homo sapiens) (UniProt P08684)
Sequence (P08684 whole entry, looked up): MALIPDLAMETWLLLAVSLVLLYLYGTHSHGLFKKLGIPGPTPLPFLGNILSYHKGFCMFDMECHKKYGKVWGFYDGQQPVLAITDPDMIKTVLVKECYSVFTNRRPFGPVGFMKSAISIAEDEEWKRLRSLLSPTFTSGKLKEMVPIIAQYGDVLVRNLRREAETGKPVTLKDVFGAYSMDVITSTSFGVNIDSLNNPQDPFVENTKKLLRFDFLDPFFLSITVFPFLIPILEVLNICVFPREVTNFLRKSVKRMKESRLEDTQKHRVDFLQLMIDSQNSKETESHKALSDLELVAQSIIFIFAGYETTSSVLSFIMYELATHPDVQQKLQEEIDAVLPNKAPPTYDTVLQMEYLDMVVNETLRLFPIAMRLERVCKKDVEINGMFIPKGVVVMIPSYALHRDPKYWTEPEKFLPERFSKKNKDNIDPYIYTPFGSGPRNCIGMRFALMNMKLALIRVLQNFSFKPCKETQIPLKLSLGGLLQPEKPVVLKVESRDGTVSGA
Test: Cytochrome panel assay with activity outcomes
Settings: recombinant CYP, pro-luciferin dealkylation, luminescence, p450-cyp3a4; series mostly up to 57.1 µM
Description: The P450 gene superfamily is involved in the metabolism and clearance of xenobiotics. This assay used various human CYP P450 isozymes to measure the dealkylation of various pro-luciferin substrates to luciferin. The luciferin is then measured by luminescence after the addition of a luciferase detection reagent. Pro-luciferin substrate concentration in the assay was equal to its KM for its CYP P450 isozyme. Inhibitors and some substrates limit the production of luciferin, and decrease measured luminescence.
NCGC Assay Protocol Summary:
1, Reagent, 2 uL, Isozyme and Pro-Luciferin
2, Library compounds, 23 nl, 40 uM to 0.24 nM dilution series
3, Controls, 23 nl, Isozyme specific inhibitor
4, Reagent, 2 uL, NADPH regeneration solution
5, Incubation time, 60 min, Isozyme specific temperature
6, Reagent, 4ul, Detection reagent
7, Incubation time, 20 min, Isozyme specific temperature
8, Detection, 1 sec, ViewLux luminescent read
The luciferase-based P450-GloTM Screening Systems were obtained from Promega (Madison, WI) for CYP 1A2 (V9770), CYP 2C9 (V9790), CYP2 C19 (V9880), CYP 2D6 (V9890), and CYP 3A4 Luciferin-PPXE (V9910) and were adapted for 1,536-well microplates and an automated protocol. The control compounds furafylline for 1A2 (F124), sulfaphenazole for CYP 2C9 (S0758), ketoconazole for CYP 2C19 (K1003), quinidine for 2D6 (Q3625), and ketoconazole for 3A4 (K1003) were purchased from Sigma Aldrich (St. Louis, MO). Recombinant P450 enzymes were obtained from baculovirus constructs expressed in insect cells (BD/Gentest).
Medium-binding white solid Kalypsys plates used. Mixtures kept on ice. 1A2: 10 nM 1A2, 100 uM Luc-ME, 100 mM KPO4; 2C9: 10 nM 2C9, 100 uM Luc-H, 25 mM KPO4; 2C19: 5 nM 2C19, 10 uM Luc-H EGE, 50 mM KPO4; 2D6: 5 nM 2D6, 30 uM Luc-ME EGE, 100 mM KPO4; 3A4: 10 nM, 25 uM Luc-PPXE. All amounts are reflected in their final concentration, working concentration is 2x.
NADPH regeneration solution: 1.3 mM NADP+, 3.3 mM glucose-6-phosphate, 3.3 mM MgCl2, 0.4 U/mL glucose-6-phosphate dehydrogenase for all isozymes, 200 mM KPO4 for 3A4. Mixture prepared at RT but kept on ice during automated run.
RT incubation in auxilliary plate hotel for 1A2, 2D6, and 3A4; 37C for 2C9 and 2C19.
Keywords: P450, CYP1A2, CYP2C19, CYP2C9, CYP2D6, CYP3A4, Luciferase, MLSMR, MLSCN, NIH Roadmap, qHTS, NCGC
On the % scale 0 is the no-effect control and ±100 the full control effect.

Compound	AC50	activity, negative = inhibition
NCCCNCCSP(=O)(O)O		inactive
CC(C)CCC[C@@H](C)[C@@H]1CC[C@@H]2[C@H]3CC[C@H]4C[C@@H](N)CC[C@@]4(C)[C@@H]3CC[C@]21C		0.227% [at 11.4 µM]
CN(CCc1ccc(Cl)c(Cl)c1)[C@H]1CCCC[C@H]1N1CCCC1	12.6 µM (active)	
O=C(O)CCCc1ccc(N(CCCl)CCCl)cc1		inactive
Cc1nc(N)sc1CCN		inactive
O=C(Nc1ccc(F)cc1F)c1cccnc1Oc1cccc(C(F)(F)F)c1		inactive
O=C1CC[C@]2(O)[C@H]3Cc4ccc(O)c5c4[C@@]2(CCN3CC2CC2)[C@@H]1O5		-5.91% [at 25.6 µM]
NS(=O)(=O)c1cc([C@@]2(O)NC(=O)c3ccccc32)ccc1Cl		-2.87% [at 25.6 µM]
c1cncc(CNCCN2CCNCC2)c1		-5.07% [at 11.4 µM]
CCCN(CCC)[C@@H]1CCc2ccc(O)cc2C1		inactive
CC[C@H]1CN2CC[C@@H]1C[C@H]2[C@@H](O)c1ccnc2ccc(OC)cc12		inactive
CCCN1CCc2cc(O)cc3c2[C@H]1Cc1ccc(O)c(O)c1-3		inactive
COc1ccc2cc1Oc1ccc(cc1)C[C@H]1c3cc(c(OC)cc3CCN1C)Oc1c(OC)c(OC)cc3c1[C@@H](C2)N(C)CC3		-2.4% [at 11.4 µM]
CCN1C[C@]2(COC)CC[C@H](O)[C@@]34[C@@H]5C[C@H]6[C@@H](OC)[C@H]5[C@](O)(C[C@@H]6OC)[C@@](O)([C@@H](OC)[C@H]23)[C@@H]14		inactive
COC(=O)C[C@](O)(CCCC(C)(C)O)C(=O)O[C@@H]1C(OC)=C[C@]23CCCN2CCc2cc4c(cc2[C@H]13)OCO4	12.6 µM (active)	
NNC(=O)c1ccc(O)cc1	5.01 µM (active)	
CCCn1c(C)c(C(=O)c2cccc3ccccc23)c2ccccc21		inactive
Cn1c(=O)c2[nH]cnc2n(C)c1=O.[CH2-][C@H](Cc1cccc2cc(C(=O)O)c(=O)oc12)OC.[Hg].[OH-]		12.4% [at 11.4 µM]
Cc1oc(-c2ccccc2F)nc1CS(=O)CC(=O)N1CCC2(CC1)OCCO2 (stereo not given)	25.1 µM (active)	
Cn1cc(C(=O)C(=O)N[C@H]2CN3CCC2CC3)c2ccccc21		inactive
COCOc1ccc(Br)cc1C(=O)/C=C\c1ccc2c(c1)OCO2	3.16 µM (active)	
N[C@H](C(=O)O)c1cc(=O)[nH]o1		inactive
CC[C@H]1C(=O)OC[C@H]1Cc1cncn1C	10 µM (active) and 3.16 µM (active)	
c1ccc2c(N3CCNCC3)cccc2c1		inactive
O=c1oc(Cl)c(Cl)c2ccccc12		inactive
CC(C)[C@@]1(NC(=O)[C@@H]2C[C@H]3c4cccc5[nH]cc(c45)C[C@@H]3N(C)C2)O[C@]2(O)[C@H]3CCCN3C(=O)CN2C1=O		inactive
Cc1nc(-c2ccc(-c3ccc(C(=O)N4CCc5cc6c(cc54)C4(CCN(C)CC4)CO6)cc3)c(C)c2)no1		inactive
N[C@@H](Cn1cc(I)c(=O)[nH]c1=O)C(=O)O		inactive
CCCCc1nc2ccccc2c(=O)n1-c1ccccc1[N+](=O)[O-]	15.8 µM (active)	
c1cc2cc(c1)C[n+]1ccc(c3ccccc31)NCc1ccc(cc1)CNc1cc[n+](c3ccccc13)C2		inactive
